Source: PubChem BioAssay (NCI)
The panel holds about 83,000 compounds, 20% with a hit somewhere; the sample as a whole holds those more often.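 How to read the values: 0–100, growth inhibition (40 = 60% inhibited); 0, no net growth; -100 to 0, cell death (-40 = 40% of starting cells died; -100 = all dead).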 Values without a mark were called inactive. The source made the active and inactive calls. How the source made its calls: active means growth percent below 10; inactive means the rest.

Tests used:
Test in all cases: NCI-60 one-dose screen, 48 h (100 = growth as untreated, 0 = no growth, -100 = all killed)
Settings in all cases: 10 µM unless noted
[1] = test system: EKVX NSCLC
[2] = test system: SN12C renal
[3] = test system: UO-31 renal
[4] = test system: TK-10 renal
[5] = test system: ACHN renal
[6] = test system: CAKI-1 renal
[7] = test system: CCRF-CEM leukemia
[8] = test system: MOLT-4 leukemia
[9] = test system: SR leukemia
[10] = test system: RPMI-8226 leukemia
[11] = test system: OVCAR-5 ovarian
[12] = test system: OVCAR-4 ovarian
[13] = test system: SK-OV-3 ovarian
[14] = test system: IGROV1 ovarian
[15] = test system: OVCAR-3 ovarian
[16] = test system: HS 578T breast
[17] = test system: NCI/ADR-RES ovarian
[18] = test system: A498 renal
[19] = test system: OVCAR-8 ovarian

Row | SMILES | growth [1] | growth [2] [%] | growth [3] | growth [4] | growth [5] [%] | growth [6] | growth [7] | growth [8] | growth [9] | growth [10] | growth [11] | growth [12] [%] | growth [13] | growth [14] | growth [15] | growth [16] [%] | growth [17] | growth [18] | growth [19]
1 | CCOC(=O)c1ccc(C(C)(C)C)cc1 | 114% | 107 | 89.8% | 103% | 110 | 101% | 113% | 87.1% | 95.7% | 104% | 106% | 109 | 104% | 108% | 107% | 114 | 108% | – | –
2 | CC(=O)c1cc(O)ccc1O | 112% | 97.4 | – | 93.6% | 110 | – | 73.7% | 92.8% | 94.2% | 119% | 99.9% | 108 | 107% | 117% | 119% | 110 | 92.8% | 90.6% | 95.9%
3 | Cc1c(-c2ccc(C3CCCCC3)cc2)nc2ccc(F)cc2c1C(=O)O | – | – | 34.3% | 74.7% | 43 | -2.23% (active) | 35.7% | 15.2% | 7.53% (active) | 56.1% | 76.7% | 84.2 | 58.2% | 29.7% | 41% | – | 45.7% | 89.7% | 37.6%
4 | Cc1cccnc1NC1OC(=O)c2ccccc21 (stereo unspecified) | – | 105 | 85.8% | 97% | 103 | 99.5% | 104% | 99.3% | 93.8% | 106% | 106% | 117 | 94.6% | 101% | 107% | 138 | 103% | 94.7% | 107%
5 | Clc1cccc(Cl)c1CSc1nc2ccccc2n2cccc12 | – | 102 | 71.8% | 103% | 97.3 | 70.5% | 100% | 92.9% | – | – | – | 70.4 | 88.6% | 76.4% | 92.5% | 113 | 101% | 115% | 104%
6 | FC(F)(F)c1cc(NC2=NCCN=C(Nc3cc(C(F)(F)F)cc(C(F)(F)F)c3)SS2)cc(C(F)(F)F)c1 | – | 47.2 | 35.1% | 58.4% | 43.5 | 48.1% | 28.8% | 51.2% | 1.94% (active) | 6.78% (active) | 102% | 65.8 | 79.5% | 49.7% | 25.8% | 79.3 | 59.6% | 58% | 48.6%
7 | N#CCCN1C(=O)CCC1C(=O)O (stereo unspecified) | – | 106 | 101% | 103% | 101 | 102% | 108% | -26.9% (active) | 92.9% | 95.2% | – | 114 | 145% | 107% | 115% | – | 119% | 98.9% | 98.1%
8 | NC(=S)c1c(N)n(C2OC(CO)C(O)C2O)c2ncnc(N)c12 (stereo unspecified) | -27.4% (active) | 15 | -40% (active) | -4.54% (active) | 11.3 | – | -48.9% (active) | – | – | – | 3.64% (active) | 14.5 | 5.93% (active) | -61.2% (active) | -54.1% (active) | – | -1.77% (active) | -55.6% (active) | -10.3% (active)
9 | C=C1SC(=Nc2c(C)cccc2C)N(c2nc(Cl)nc(Cl)n2)C12CCCCC2 | – | 107 | 75.6% | 108% | – | 96.6% | 95.9% | – | – | 99.8% | 118% | 101 | 99% | 97.4% | 101% | 113 | 105% | 113% | –
10 | O=C(O)Cc1cccc2ccccc12 | 101% | 121 | 93.6% | 102% | 103 | 94.6% | – | 9.03% (active) | 94.5% | 104% | – | 122 | 103% | 112% | 111% | – | 100% | 106% | 110%
